35 compounds from PubChem BioAssay (NCI) can be followed below.

Compounds without any hit were thinned out: in the full panel of roughly 83,000, 20% have a hit.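 Method: cells in 96-well plates; compound added at one concentration; 48 h incubation; percent growth measured; values under 10 scored active.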 Active and inactive are the calls of the source.

The first test concerns U251 CNS. In words: NCI-60 one-dose screen, 48 h (100 = growth as untreated, 0 = no growth, -100 = all killed). The conditions noted are these: 10 µM unless noted.
In the case of `COc1cc2nc(SCc3ccccc3)n(-c3ccc(Cl)cc3)c(=O)c2cc1OC`, the growth was -73.1% (active). Regarding `Cc1cccc(-c2nc(Nc3cccc(S(N)(=O)=O)c3)c3ccccc3n2)c1`, the growth was 36.3% (inactive). Still for that read-out and setting: next, `COc1ccc2[nH]cc(-c3nnc(N)nc3-c3cn(C)c4ncc(Br)cc34)c2c1`: 75.1% (inactive); `CCN(CC)c1ccc(/C=N/Nc2nc(-c3ccc(C)cc3)cs2)c(O)c1`: 90% (inactive); `N/C(=N\c1nc2ccccc2s1)NC(=O)Nc1ccccc1Br`: -53.3% (active).

Another test concerns PC-3 prostate. Described as above. The conditions noted are these: 10 µM unless noted.
For the compound `Cc1ccc(S(=O)(=O)c2nc(S(=O)(=O)c3ccc(C)cc3)c(Cl)s2)cc1`, the growth was 18% (inactive).

Regarding `CCCCSc1nc(Nc2ccc(C(C)=O)cc2)c(C#N)c(-c2ccc(OC)cc2)n1`, the growth is 90.8% (inactive). Still for that read-out and setting: then `CCOC(=O)C1=C(N)N(c2ccccc2)C2=C(C(=O)CC(C)(C)C2)C1c1ccc([N+](=O)[O-])cc1` (stereo not given), with 68% (inactive); and `Cc1cccc(Nc2nc3ccccc3nc2/C=C/c2ccc(F)cc2)c1`, with 89.1% (inactive).

As for `Cc1cccc(NC(=O)CN2CCN(c3ncnc4c3cnn4-c3ccccc3)CC2)c1`, the growth is 63.1% (inactive). On the same count and under the same terms, next, `Cn1cc(-c2cc3nc(-c4c[nH]c5ccc(Br)cc45)cc(N)n3n2)c2ccccc21`: -77.3% (active); `C#CCOc1ccc(/C=N/Nc2nc(-c3cc4cc(OC)ccc4oc3=O)cs2)cc1OC`: 20.8% (inactive). For the compound `CC1(C)CC[C@]2(C(=O)O)CC[C@]3(C)C(=CCC4[C@@]5(C)C[C@@H](O)[C@@H]6OC(c7ccc(F)cc7)OC[C@@]6(C)C5CC[C@]43C)C2C1` (stereo not given in full), the growth was 17.6% (inactive). On the same count and under the same terms, then `O=C(NN1C(=O)/C(=C/C=C/c2ccc([N+](=O)[O-])o2)SC1=S)c1cccc(O)c1`, with -40.2% (active). Turning to `Cc1ccc(C(=O)NN2C(=O)/C(=C/C=C/c3ccc([N+](=O)[O-])o3)SC2=S)cc1`, the growth is -15.1% (active). Same read-out and setting: then `N/C(=N\c1nc2ccccc2s1)NC(=O)Nc1c(Cl)cccc1Cl`, with 63.2% (inactive). Still for that read-out and setting: then `O=C(CN1C(=O)/C(=C/c2ccccc2Cl)SC1=S)N1CCOCC1`, with 102% (inactive); and `CN(C)c1nc(NCCNS(=O)(=O)c2ccc(C3=Nc4c(N)nc(N)nc4NC(c4ccc(C(F)(F)F)cc4)C3)cc2)nc(Nc2ccc(F)cc2)n1` (stereo not given), with 17.8% (inactive); and `O=C(CSc1nc2ccccc2c(=O)[nH]1)NCCN1CCCCC1`, with 91.2% (inactive). Take `Cn1cc(-c2nnc(N)nc2-c2c[nH]c3ccc(Br)cc23)c2cc(Br)cnc21`: the growth is 38.5% (inactive). For `O=C(O)Cn1c(O)c(/C=C2/C=c3cc4c(cc3=NC2=O)OCCO4)sc1=S`, the growth is 106% (inactive). The same measure, in the same setting: then `N/C(=N\c1nc2ccccc2s1)NC(=O)Nc1ccc(Cl)cc1Cl`, with -2.3% (active). Still for that read-out and setting: next, `Cc1ccc(-c2nc(C#N)c(S(=O)(=O)N3CCN(S(=O)(=O)c4ccccc4)CC3)o2)cc1`: 52.3% (inactive); `COc1cccc(-c2nc(Nc3ccc(S(N)(=O)=O)cc3)c3ccccc3n2)c1`: 29.3% (inactive); `COc1ccc(/C=C/c2nc3ccccc3n3c(-c4ccc(Cl)cc4)nnc23)cc1`: 77.1% (inactive). In the case of `CNS(=O)(=O)c1ccc(Nc2ccc(C(F)(F)F)cc2)c(-c2cn(C)cn2)c1`, the growth was 57.6% (inactive). Still for that read-out and setting: next, `CCS(=O)(=O)N1CCCC(C(=O)Nc2nc3ccc(NC(=O)c4ccc(F)c(OC)c4F)cc3s2)C1` (stereo not given): 50.6% (inactive); `C#CCOc1cc(N(CC)CC)ccc1C(C(=O)NC(C)(C)C)N(C(=O)C1CCc2cc(F)ccc2O1)c1cc(C)cc(C)c1` (stereo not given): 13.2% (inactive); `C#CCOc1ccc(/C=N/Nc2nc(-c3ccc(Cl)cc3)cs2)cc1OC`: 29.9% (inactive).

For the compound `O=C(COc1ccc2c(c1)CCCC(=O)N2)NCc1ccccc1`, the growth is 94.9% (inactive). `CN(C)c1nc(NCCNS(=O)(=O)c2ccc(C3=Nc4c(N)nc(N)nc4NC(c4ccccc4)C3)cc2)nc(Nc2ccc(F)cc2)n1` (stereo not given): the growth is 26.5% (inactive).

With `CC1(C)CC[C@]2(C(=O)O)CC[C@]3(C)C(=CCC4[C@@]5(C)C[C@@H](O)[C@@H]6OC(c7ccccc7F)OC[C@@]6(C)C5CC[C@]43C)C2C1` (stereo not given in full), the growth was 16% (inactive).

On to `Cc1cccc(-c2nc(Nc3ccc(C)c(S(N)(=O)=O)c3)c3ccccc3n2)c1`, for which the growth was 15.7% (inactive). Still for that read-out and setting: next, `COC(=O)C[C@](O)(CCCC(C)(C)O)C(=O)O[C@H]1C(OC)=C[C@@]23CCCN2CCc2cc4c(cc2[C@@H]13)OCO4`: -15.1% (active); `Cn1cc(-c2cc(N)n3nc(-c4cn(C)c5ccccc45)cc3n2)c2cc(Cl)ccc21`: -38.1% (active).
